Compound activity (PubChem)
m5-HT2A agonist: agonists of mouse serotonin 5-HT2A receptor (HTR2A); P35363; activation, % at 7.6 µM; CHO-K1 mHTR2A beta-arrestin complementation, luminescence; percent of 30 µM serotonin response; actives 0.66% (n = 360,000); AID 624169;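 active = activation above a run cutoff, the mean activation of all tested compounds plus 3 SD, cut at about 14% in these data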;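 note: 0% = plate median of compound wells and 100% = 30 µM serotonin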
TLR4 MyD88 comp: TLR4-MyD88 interaction inhibition in cells. HeLa CL3-4 TLR4/MyD88 BLA complementation, FRET ratio. inhibition, % at 8.4 µM. actives 0.18% (n = 200,000). AID 861. O00206+Q99836; in the data active = inhibition above about 25%;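 note: 0% = vehicle and 100% = reference inhibitor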
NOD2 RIPK2 PPI: NOD2-RIPK2 protein interaction inhibition. O43353. actives 0.38% (n = 360,000). inhibition, % at 4.98 µM. CHO BLA complementation NOD2-RIPK2, CCF4 ratio; in the data active = inhibition above about 21%;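 note: 0% = vehicle only and 100% = reference blocker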
TLR9-MyD88 inh: TLR9-MyD88 interaction inhibition | Q9NR96+Q99836 | CHO BLA complementation TLR9-MyD88, CCF4 FRET ratio | inhibition, % at 4.98 µM | actives 0.21% (n = 340,000) | AID 504734;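 active = inhibition above the mean over all tested compounds plus 3 SD, cut at about 21% in these data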;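 note: 0% = DMSO only wells and 100% = clavulanate BLA inhibitor control wells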
Target sequence (Q99836 whole entry, looked up): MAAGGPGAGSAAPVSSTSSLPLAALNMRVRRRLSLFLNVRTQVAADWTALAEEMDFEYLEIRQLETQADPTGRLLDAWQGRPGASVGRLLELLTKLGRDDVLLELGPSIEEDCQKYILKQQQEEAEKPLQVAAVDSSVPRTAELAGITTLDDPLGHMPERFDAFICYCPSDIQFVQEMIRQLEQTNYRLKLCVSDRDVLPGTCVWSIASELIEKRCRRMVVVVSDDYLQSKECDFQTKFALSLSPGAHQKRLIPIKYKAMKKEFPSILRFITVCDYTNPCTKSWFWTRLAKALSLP
Target sequence (Q9NR96 whole entry, looked up): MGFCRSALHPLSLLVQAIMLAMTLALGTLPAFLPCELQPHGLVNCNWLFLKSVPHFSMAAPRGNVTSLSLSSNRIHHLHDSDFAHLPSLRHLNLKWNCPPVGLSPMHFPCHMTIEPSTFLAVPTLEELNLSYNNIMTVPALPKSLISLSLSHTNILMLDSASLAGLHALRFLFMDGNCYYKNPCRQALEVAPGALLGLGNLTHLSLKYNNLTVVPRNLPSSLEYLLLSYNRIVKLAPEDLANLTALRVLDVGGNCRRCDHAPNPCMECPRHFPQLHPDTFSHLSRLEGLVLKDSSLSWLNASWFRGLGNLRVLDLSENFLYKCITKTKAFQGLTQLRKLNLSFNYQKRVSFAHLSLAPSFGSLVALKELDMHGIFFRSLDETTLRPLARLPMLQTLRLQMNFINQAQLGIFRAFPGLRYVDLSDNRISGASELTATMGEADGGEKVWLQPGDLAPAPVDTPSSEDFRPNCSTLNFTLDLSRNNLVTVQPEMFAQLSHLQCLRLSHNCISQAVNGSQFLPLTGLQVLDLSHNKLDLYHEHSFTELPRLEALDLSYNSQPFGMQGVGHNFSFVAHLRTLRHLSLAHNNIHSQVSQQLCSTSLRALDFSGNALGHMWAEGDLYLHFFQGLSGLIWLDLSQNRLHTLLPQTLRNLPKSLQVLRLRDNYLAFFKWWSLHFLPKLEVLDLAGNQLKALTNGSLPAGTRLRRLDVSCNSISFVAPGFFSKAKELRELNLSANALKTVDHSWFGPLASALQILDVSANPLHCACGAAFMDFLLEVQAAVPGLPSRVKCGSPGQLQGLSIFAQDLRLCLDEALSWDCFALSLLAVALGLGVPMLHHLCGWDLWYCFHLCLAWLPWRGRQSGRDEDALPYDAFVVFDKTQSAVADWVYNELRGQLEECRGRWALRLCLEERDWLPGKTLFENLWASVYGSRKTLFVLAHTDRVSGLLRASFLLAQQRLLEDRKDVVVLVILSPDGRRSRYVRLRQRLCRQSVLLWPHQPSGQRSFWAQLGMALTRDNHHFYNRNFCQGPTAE
Rtt109 Vps75: blocks Candida albicans Rtt109/Vps75 acetyltransferase activity; Q5AAJ8; purified Rtt109/Vps75, ThioGlo CoA-SH fluorescence, 4 h; inhibition, % at 34.9 µM; actives 0.16% (n = 330,000); AID 540336;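 active = inhibition of at least 50% in every replicate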
LANA-H2A inh: blocks KSHV LANA binding to histone H2A/H2B. Q9QR71. cell-free LANA-H2A/H2B peptide, fluorescence polarization. inhibition, % (test concentration not listed). actives 0.6% (n = 320,000). AID 2629; in the data active = inhibition mostly above about 10%, no sharp cut-off; inactive = mostly below about 6.7%
TLR4 MyD88 cnf: confirmation of human TLR4-MyD88 binding inhibitors; HeLa CL3-4 BLA complementation, CCF4 FRET ratio; shares compounds with TLR4 MyD88 comp; actives 50% (n = 350); inhibition, % at 8.4 µM;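 active = mean inhibition across three repeat runs above about 25% carried over from the earlier screen, limit read from the data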;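 note: plate controls were DMSO only for no effect and clavulanic acid blocking BLA at full dose for full effect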
BLA inhibitor ct: counter-screen for TLR4-MyD88 inhibitors: beta-lactamase reporter inhibitors; shares compounds with TLR4 MyD88 comp; HeLa BLA reporter, CCF4 FRET ratio; inhibition, % at 8.4 µM; actives 63% (n = 350); AID 1237;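 active = mean inhibition over three repeats above about 26% taken from the earlier screen, limit read from the data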;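 note: HeLa cells stably expressing beta-lactamase reporter as counterscreen for TLR4-MyD88 inhibitors; 0% = DMSO and 100% = clavulanic acid full inhibition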
Starred values were filed as active, the others as inactive; x = not tested or not shown; + = active, no number. Compounds with a hit are over-represented: about 1.8% of the library has one in this group of screens.

SMILES	m5-HT2A agonist	TLR4 MyD88 comp	NOD2 RIPK2 PPI	TLR9-MyD88 inh	Rtt109 Vps75	LANA-H2A inh	TLR4 MyD88 cnf	BLA inhibitor ct
CC(=O)Nc1cccc(-c2ccnc3c2CC(C(=O)Nc2ccccc2)O3)c1 (stereo unspecified)	5.5	x	-10.7	x	x	x	x	x
C=CCOc1nc(-c2ccncc2)nc2ccccc12	3.0	25.5*	-6.0	0.4	-9.1	0.5	-7.9	4.2
CC(C)(C)c1cc(NC(=O)c2cccnc2)no1	1.8	27.4*	-9.8	0.2	2.6	2.2	6.8	-0.2
CCCCC(=O)Nc1sc2c(c1C(=O)OCC)CCC(C=O)=C2Cl	0.4	26.1*	9.5	18.8	1.3	1.9	38.3*	45.4*
CCCCCCCn1c2c(c(=N)c3ccccc31)CCC2	-3.9	27.8*	6.5	-10.5	3.6	0.4	30.1*	34.1*
Nc1[nH]c(C(=O)c2ccccc2)c(-c2ccccc2Br)c1C(=O)NCCc1ccc(Cl)cc1Cl	10.9	x	-2.3	x	x	x	x	x
COCCCNC(=O)c1cccc2c(-c3ccnn3C)coc12	4.2	x	1.0	x	x	x	x	x
COc1ccccc1[C@H]1C(c2ccc(F)cc2)=NN(c2ccccc2)[C@@H]1CO	-0.6	x	11.2	-12.6	-21.6	x	x	x
CC(C)CSC1=NSC2=NC(=O)/C(=C\c3coc4ccccc4c3=O)C(=N)N12	3.3	43.2*	16.5	9.4	2.8	60.3*	13.6	30.6*
COc1cc(NC(=O)COC(=O)CNC(=O)c2cc(C)cc(C)c2)c(C)cc1[N+](=O)[O-]	-2.7	-0.5	-3.0	-6.0	x	1.1	x	x
COc1ccc(C=NNC(=O)c2cc(C)oc2C)cc1O	-3.0	x	-25.9	10.4	-3.7	2.7	x	x
Clc1ccc(CSc2nnc(CN3CCOCC3)n2-c2ccccc2)cc1Cl	-2.6	26.1*	-5.2	5.1	8.9	-0.5	-5.8	-0.6
O=C(O)C1C2C=CC(C2)C1C(=O)NCc1cccc(Cl)c1 (stereo unspecified)	4.2	x	-2.7	-4.9	-1.0	-3.5	x	x
O=C1NC[C@@H](CCCCN2C[C@H](Cc3ccc(O)cc3)N(CC3CCCCC3)C(=O)C2=O)N(CC2CCCCC2)C1=O	-2.3	x	-1.2	x	x	x	x	x
O=C(O)/C=C\C(=O)Nc1ccc(N2CCN(c3ccc(Cl)cc3)CC2)cc1	7.1	-4.9	2.4	-9.2	14.6	-0.2	x	x
CCCCCn1nc(-c2ccccc2)c2nc3ccccc3nc21	0.3	44.1*	8.7	-3.9	-72.4	29.9*	51.5*	62.6*
O=c1c(Br)c(Br)cnn1-c1ccccc1	14.0	34.7*	19.0	9.4	-1.5	x	19.6	-5.7
COC(=O)c1ccc(-c2nc3cc(Cl)c(N)cc3s2)cc1	0.2	37.6*	8.6	11.4	-3.7	2.2	43.8*	58.5*
CC(C)(C)C(=O)Cn1ncc(Br)c(Br)c1=O	3.2	35.8*	11.4	17.0	-9.8	x	17.4	4.8
C[N+](C)(C)CCC(=O)N1C/C(=C/c2ccccc2)C(=O)/C(=C\c2ccccc2)C1	-0.3	x	-8.2	3.3	-4.1	x	x	x
Cc1ccc(-c2cc(C(=O)Nc3ccccc3C)c3ccccc3n2)o1	-4.3	28.0*	-2.4	2.4	-11.3	-1.3	4.2	10.4
CC1(C(=O)NS(=O)(=O)C2CC2)CCN(C(=O)c2ccccc2OC(F)(F)F)C1 (stereo unspecified)	-3.6	x	-0.3	x	x	x	x	x
Cc1ccc(N=Cc2sc(O)c3ccccc23)cc1	9.5	39.3*	-5.2	19.2	0.3	-17.9	17.6	52.0*
CCN(CC)C(=O)COc1c(-c2ccco2)oc2ccccc2c1=O	0.0	x	-12.5	-12.5	-3.0	3.1	x	x
O=C1COc2ccc(C(=O)COC(=O)c3cnc(Cl)c(Cl)c3)cc2N1	0.5	28.1*	-8.8	-0.2	-8.4	4.2	26.6*	-3.0
SMILES	m5-HT2A agonist	TLR4 MyD88 comp	NOD2 RIPK2 PPI	TLR9-MyD88 inh	Rtt109 Vps75	LANA-H2A inh	TLR4 MyD88 cnf	BLA inhibitor ct
CC(=O)C(Cc1ccccc1)NC(=O)CN(C)Cc1ccccc1Cl (stereo unspecified)	-7.4	x	0.7	-0.7	10.0	-9.9	x	x
CN(C)c1nc(Oc2ccc(C(=O)OCC(=O)Nc3ccccc3)cc2)nc(N(C)C)n1	8.3	3.2	9.7	-3.7	10.7	-1.0	x	x
Cc1ccc(-c2ccc(=O)n(CC(=O)Nc3ccc4c(c3)OCCO4)n2)cc1	-2.3	4.0	6.1	-7.0	-3.9	-3.2	x	x
O=S(=O)(Nc1cc2nc3ccccc3nc2n1Cc1ccccc1)c1ccc(Cl)cc1	-0.8	36.4*	43.8*	-2.4	5.1	+	33.0*	65.6*
O=C1CNC(=O)/C1=C\N1CCCCC1	2.4	28.9*	-7.6	-3.6	-10.9	-3.2	-1.2	2.6
CC(C)N(c1ccccc1)c1ccc(NC(=O)COC(=O)CCN2C(=O)c3cccc([N+](=O)[O-])c3C2=O)cc1	-7.6	25.1*	2.5	-11.3	3.9	5.4	-5.0	-27.6
COc1ccc(N/C=C2\CCOC2=O)cc1	2.3	25.9*	-10.4	0.3	8.2	2.6	11.6	-0.6
O=S1(=O)C=C(Sc2nc3ccccc3s2)c2ccccc21	x	25.7*	x	x	x	3.0	12.7	-19.3
O=C(/C=C/[C@H]1O[C@@H](n2ccc(=O)[nH]c2=O)[C@H](O)[C@@H]1O)NCc1cccnc1	-0.8	x	-2.6	x	x	x	x	x
Cc1sc2nc(CN3CCC(C)CC3)nc(Cl)c2c1C	x	28.1*	x	x	x	-7.7	31.8*	11.2
Clc1cccc(Cl)c1CSc1nnc(CN2CCOCC2)n1-c1ccccc1	3.4	-1.6	-3.5	7.7	5.0	3.5	x	x
O=C(COc1ccc(/C=C\[N+](=O)[O-])cc1)N1CCOCC1	-2.2	9.2	-3.4	-1.3	7.6	1.0	x	x
COC(=O)C1=C(C)NC(C)=C(C(=O)OC)C1C(=O)OCC(=O)N1CCCCC1C (stereo unspecified)	10.6	x	-12.1	-3.3	5.8	x	x	x
O=C(C1=NN(c2ccccc2)C2C(=O)N(c3ccccc3)C(=O)C12)c1ccccc1 (stereo unspecified)	-3.9	21.8	16.0	8.6	-17.9	8.8	x	x
N#Cc1cccc(C(=O)OCC(=O)c2ccc3c(c2)NC(=O)CO3)c1	-1.2	x	10.3	-5.5	-1.6	-1.8	x	x
O=C(N=c1ccn(-c2nc3ccccc3nc2NS(=O)(=O)c2ccccc2)cc1)c1cccs1	1.6	66.2*	15.4	-1.8	6.5	-9.5	10.4	14.7
CC(=O)c1c(C)n([O-])c2cc(F)c(F)cc2[n+]1=O	9.9	28.4*	10.3	5.0	3.5	9.9	25.7*	12.0
COC(=O)c1ccc(-c2nc(O)c(C)s2)cc1	-4.6	-5.3	-7.6	0.5	-8.7	2.3	x	x
COc1ccc(/C=C2\CC/C(=C\c3ccc(OC)cc3OC)C2=O)c(OC)c1	4.8	32.3*	-4.8	11.2	-12.6	1.5	19.3	47.2*
COc1cc2c(cc1OC)C(c1cccc(Cl)c1)CC(=O)N2 (stereo unspecified)	-1.2	x	-3.9	-6.4	-6.6	-0.6	x	x
